The values that follow come from PubChem BioAssay.

Test [1] concerns Human papillomavirus type 1a protein E7 (residues 44-93). Nature of the test: small molecules binding HPV E7 44-93 – biochemical, small-molecule microarray, residues 44-93, 635 nm fluorescence, primary screen (AID 1108).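 Also: E7 fragment applied at 1 µg/mL in TBST for 1 h at 4 C; score combines spot fluorescence with its signal to noise ratio.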 The conditions noted are these: fluorescence 635 nm, higher = more signal.
Test [2] in a line: hepatitis C replication reporter changes, two-sided – Huh7 cells, luciferase reporter, HCV replication inhibitor project, primary screen (AID 1109).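 Also: huh7 hepatoma cells harbouring a luciferase neomycin HCV replicon reporter; luciferase luminescence as measure of HCV replicon replication; test concentration not given here.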 The conditions noted are these: Huh7 HCV replicon luciferase reporter, 48 h; higher = more signal. For orientation: In a reporter assay the amount or activity of a reporter protein is the signal.
Test [3] concerns the target Left-right determination factor 2 (Homo sapiens) (UniProt O00292). Nature of the test: small molecules binding LEFTY2 protein – biochemical, small-molecule microarray, 635 nm fluorescence scan, primary screen (AID 1110). The note with it: higher = more signal.
Test [4] concerns the target Calmodulin-1 (Homo sapiens) (UniProt P0DP23). Nature of the test: small molecules binding calmodulin-1 with EGTA – biochemical, small-molecule microarray, Cy5-labelled CALM1, profiling panel (AID 1111).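 Also: labelled calmodulin applied in Tris saline Tween buffer holding calcium plus EGTA and DTT.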 The note with it: Cy5-CALM1 binding fluorescence, higher = more signal.
The target is the same in test [5]. Briefly: small molecules binding Ca-loaded calmodulin-1 – biochemical, small-molecule microarray, Cy5-labelled CALM1, plus calcium, artefact control for SMM control-protein annotation, profiling panel (AID 1112).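 Also: score merges spot fluorescence with signal to noise from triplicate slides.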 The note with it: Cy5-CALM1 binding fluorescence, higher = more signal.
Test [6] can be described thus: probe aWnt5a binding to arrayed compounds – biochemical, biotinylated probe, 635/667 nm fluorescence, primary screen (AID 1113).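 Also: score merges 667 nm fluorescence intensity with signal-to-noise per printed feature.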 The note with it: small-molecule microarray, higher = more signal.
The nature of test [7]: probe aShh binding to arrayed compounds – biochemical, biotinylated probe, 635/667 nm fluorescence, primary screen (AID 1114).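 Also: probe is biotin-labelled aShh protein from a stem cell growth factor screen; measures binding of labelled protein to compounds printed on the slide; score merges feature fluorescence at 667 nm with signal-to-noise.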 The conditions noted are these: small-molecule microarray, higher = more signal.
Test [8] in a line: probe aNog binding to arrayed compounds – biochemical, biotinylated probe, 635/667 nm fluorescence, primary screen (AID 1115).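 Also: probe is biotinylated aNog protein used at 0.15 µg/mL for 1 h at 4 C; z-score combines 667 nm fluorescence of each spot with its signal to noise.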 The conditions noted are these: small-molecule microarray, higher = more signal.
For test [9], the target named is Torsin-1A-interacting protein 1 (Homo sapiens) (UniProt Q5JTV8). Nature of the test: compound microarray binding of lysate hLAP1 – cell lysate, small-molecule microarray, COS7 lysate, 635/667 nm fluorescence, primary screen (AID 1116). The note with it: 635 nm fluorescence, higher = more signal.
In test [10] the target is Alpha-bungarotoxin (Bungarus multicinctus) (UniProt P60615). Briefly: compounds binding labelled alpha-BTX control protein – biochemical, small-molecule microarray, Alexa647 label, 635/667 nm fluorescence, artefact control for SMM control protein annotation, profiling panel (AID 1117). The conditions noted are these: alpha-BTX-A647 binding fluorescence, higher = more signal.
Alpha-bungarotoxin (Bungarus multicinctus), sequence (P60615 whole entry, looked up): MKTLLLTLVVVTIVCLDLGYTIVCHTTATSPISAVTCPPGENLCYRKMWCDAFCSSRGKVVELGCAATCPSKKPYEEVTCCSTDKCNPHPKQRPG

Left-right determination factor 2 (Homo sapiens), sequence (O00292 whole entry, looked up): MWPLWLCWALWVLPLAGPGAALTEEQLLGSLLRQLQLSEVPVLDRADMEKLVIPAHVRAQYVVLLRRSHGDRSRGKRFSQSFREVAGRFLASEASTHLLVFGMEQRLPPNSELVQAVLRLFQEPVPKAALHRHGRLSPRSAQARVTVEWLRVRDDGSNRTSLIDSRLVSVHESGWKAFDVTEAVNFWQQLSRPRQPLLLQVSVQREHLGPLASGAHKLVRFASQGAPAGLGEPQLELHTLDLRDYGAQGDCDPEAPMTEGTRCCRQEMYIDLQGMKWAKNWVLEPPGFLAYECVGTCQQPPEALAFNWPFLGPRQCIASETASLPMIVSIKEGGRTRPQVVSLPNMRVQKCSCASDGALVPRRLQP
Torsin-1A-interacting protein 1 (Homo sapiens), sequence (Q5JTV8 whole entry, looked up): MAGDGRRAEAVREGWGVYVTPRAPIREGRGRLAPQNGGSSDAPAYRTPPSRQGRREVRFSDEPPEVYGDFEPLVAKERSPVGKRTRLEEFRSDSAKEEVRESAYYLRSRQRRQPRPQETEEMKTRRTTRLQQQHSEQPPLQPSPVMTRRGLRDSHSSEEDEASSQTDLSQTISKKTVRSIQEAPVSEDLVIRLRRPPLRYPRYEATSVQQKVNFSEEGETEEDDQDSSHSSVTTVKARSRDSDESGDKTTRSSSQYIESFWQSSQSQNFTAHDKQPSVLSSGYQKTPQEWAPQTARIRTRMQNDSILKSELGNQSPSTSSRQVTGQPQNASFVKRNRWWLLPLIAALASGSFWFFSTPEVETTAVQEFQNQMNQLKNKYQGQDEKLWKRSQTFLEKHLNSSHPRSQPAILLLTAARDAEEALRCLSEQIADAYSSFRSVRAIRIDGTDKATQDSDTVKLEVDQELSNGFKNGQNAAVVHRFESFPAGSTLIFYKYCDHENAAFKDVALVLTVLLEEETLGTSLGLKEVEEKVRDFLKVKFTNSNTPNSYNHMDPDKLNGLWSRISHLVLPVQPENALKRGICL

On to `CC(C)=CCCC(C)=CCON=C1C[C@@H](O)[C@@H](O)[C@@H]2[C@@H]3C(=O)N(c4cccc(Oc5ccccc5)c4)C(=O)[C@@H]3CC[C@H]12`, for which the composite z-score in [1] is 1.32; in [3], 0.323; in [4], 0.322; in test [5], 0.321; in test [6], -0.148; in [7], 0.0483. The composite z-score in test [8] is -0.0129; in test [9], 0.173; in test [10], -0.0168. The same molecule registered a z-score in [2] of 0.237.
Consider `CCOC(=O)NN=C1C[C@@H](O)[C@@H](O)[C@@H]2[C@@H]3C(=O)N(c4ccc(F)cc4F)C(=O)[C@@H]3CC[C@H]12`, for which the composite z-score was 0.108 in test [1]; 0.42 in [3]; -0.244 in test [4]; -0.212 in [5]; -0.126 in test [6]; -0.289 in [7]. Also, the values for the composite z-score in test [8], in test [9] and in [10] were 0.0775, 0.59 and 0.21, respectively. The z-score in test [2] was found to be 1.28.
Take `COc1ccc(COC(=O)NN=C2C[C@@H](O)[C@@H](O)[C@@H]3[C@@H]4C(=O)N(C[C@@H]5CCCO5)C(=O)[C@@H]4CC[C@H]23)cc1`: the composite z-score in test [1] was -0.491; in [3], -0.34; in [4], -0.325; in test [5], 0.237; in [6] it was 0.0162; in test [7] it was -0.138. Further, the composite z-score in test [8] is -0.103; in test [9], 0.656; in test [10], 0.418. Moreover, the z-score in test [2] was -0.186.
Regarding `COc1ccc(O[C@H]2C=C[C@@H](C#Cc3ccccc3)O[C@@H]2CO)cc1`, the composite z-score is 0.342 in [1]; -0.0192 in test [3]; 1.42 in [4]; 0.493 in [5]; -0.124 in test [6]; 0.0048 in [7]. Further, the composite z-score was -0.0428 in [8], 0.158 in test [9] and 0.439 in test [10]. Moreover, the z-score in [2] was -2.17.
On to `C[C@@H]1CC[C@H]2C(=O)O[C@@H](COc3ccc(C(C)(C)C)cc3)CN2[C@H]1c1ccc(Br)cc1`, for which the composite z-score is 0.269 in test [1]; 0.193 in test [3]; -0.543 in test [4]; -0.229 in [5]; -0.0704 in test [6]; -0.214 in test [7]. In addition, the composite z-score in [8] turned out to be 0.0762; in [9], 0.0021; in [10], 0.315. For the same molecule, the z-score in test [2] is -0.157.
Regarding `COC(=O)[C@@H]1CC[C@H](C)[C@@H](c2ccc(Br)cc2)N1`, the composite z-score in test [1] is -1.28; in test [3], 0.0281; in test [4], -0.0261; in [5], 0.394; in [6], 0.0375; in [7] it was 0.261. In addition, the composite z-score stood at 0.101 in test [8], 0.488 in test [9] and 0.234 in [10]. The molecule also registered a z-score in test [2] of -0.178.
As for `CC(CCN1CCCCc2nc(C)c(C)cc21)=NOC[C@@H](O)[C@H]1O[C@@H]2OC(C)(C)O[C@@H]2[C@H]1O`, the composite z-score in test [1] is -0.902; in [3], 1.39; in test [4], -0.554; in [5], -1.3; in test [6], -0.124; in test [7], -0.0626. The composite z-score in test [8] was 0.0254; in [9], -0.219; in test [10] it was 0.969. In test [2], this molecule registered a z-score of 0.0388.
In the case of `CC(C)(C)N1C(=O)[C@H]2[C@H]3[C@H](O)[C@H](O)CC(=NNC(=O)OCc4ccccc4)[C@@H]3CC[C@H]2C1=O`, the composite z-score in [1] is 0.594; in test [3], 0.432; in [4] it was -0.213; in test [5], -0.412; in [6], -0.0721; in [7], -0.399. Besides, the composite z-score is -0.137 in [8], 0.505 in test [9] and 0.162 in test [10]. In addition, in test [2], the z-score turned out to be 0.508.
Turning to `O=C1C[C@H](c2ccccc2)[C@H](c2ccc(Br)cc2)O1`, the composite z-score is 0.12 in test [1]; 0.603 in [3]; -0.649 in [4]; -0.447 in test [5]; -0.129 in [6]; -0.138 in test [7]. The composite z-score was -0.35 in [8], -0.264 in test [9] and 0.239 in [10]. In [2], this molecule yielded a z-score of 0.588.
Take `CC(=O)OC[C@H]1O[C@H](CC=NOC(C)CN2CCCCc3nc(C)c(C)cc32)C=C[C@@H]1OC(C)=O` (stereo not given in full): the composite z-score in test [1] is 1.11; in test [3], 1.08; in test [4] it was -0.208; in test [5] it was -0.745; in [6], 0.0044; in [7], -0.179. Moreover, the composite z-score in test [8] amounted to 0.0805; in test [9], 0.556; in test [10], 0.971. For the same molecule, in test [2], the z-score was -0.339.
As to `CCN1C(=O)[C@H]2[C@H]3[C@H](O)[C@H](O)CC(=NNC(=O)OCc4ccccc4)[C@@H]3CC[C@H]2C1=O`, the composite z-score in [1] was -0.577; in [3] it was -0.0089; in test [4] it was -0.0328; in [5], -0.285; in test [6], -0.0405; in test [7], -0.0463. The values for the composite z-score in [8], in [9] and in [10] were -0.0879, -0.399 and 0.645, respectively. The molecule also yielded a z-score in test [2] of 0.232.
On to `COC(=O)[C@@H]1CC[C@H](C)[C@@H](c2ccc(C)cc2)N1C(=O)c1ccc(C=NO[C@@H](C)c2cc(-c3c(C)cc(C)cc3C)no2)cc1`, for which the composite z-score in [1] is 1.04; in test [3] it was 0.45; in test [4], 0.0785; in test [5], -0.37; in test [6] it was -0.0236; in [7], -0.141. In addition, the composite z-score is 0.0373 in test [8], 0.722 in test [9] and 0.208 in test [10]. For the same molecule, the z-score in test [2] was -0.542.
For `COCC#Cc1ccc([C@@H]2N[C@H](C(=O)O)CC[C@H]2C)cc1`, the composite z-score in test [1] was -0.216; in test [3] it was 0.794; in test [4] it was -0.292; in test [5], 0; in test [6], -0.224; in [7] it was -0.117. In addition, the figures for the composite z-score in test [8], in [9] and in test [10] were -0.186, -0.416 and 0.0645, respectively. Moreover, the z-score in test [2] amounted to 0.958.
With `CCOC(=O)CCN1C(=O)[C@H]2[C@H]3[C@H](O)[C@H](O)CC(=NO[C@@H]4O[C@H](CO)[C@@H](O)[C@H](O)[C@H]4O)[C@@H]3CC[C@H]2C1=O`, the composite z-score is 1.21 in test [1]; 0.809 in [3]; -0.896 in test [4]; -1.99 in [5]; -0.0417 in [6]; 0.296 in test [7]. The composite z-score in test [8] is -0.0784; in test [9], 0.533; in [10], 0.844. The z-score in test [2] was determined as 0.891.
As for `O=C1[C@H]2CCn3c(=O)n(Cc4cc5c(cc4Cl)OCO5)c(=O)n3[C@H]2[C@H](O)[C@@H]2O[C@H]12`, the composite z-score in test [1] is -0.552; in test [3], 0.269; in test [4] it was -0.806; in test [5], -0.697; in [6], -0.295; in test [7], -0.237. The composite z-score in test [8] was -0.492; in test [9], 0.054; in test [10], 0.389. This molecule returned a z-score in [2] of -1.94.
As for `CCC1=NOC(CCC2CC(OC(=O)NCc3cccc4c3OCO4)CC3(CCCC(COC(=O)NCCc4ccc(Cl)cc4)O3)O2)C1` (stereo not given), the composite z-score in [1] is 0.916; in [3], 0.304; in test [4] it was -0.257; in test [5], -0.532; in [6], -0.142; in test [7], -0.16. Further, the composite z-score in [8] was -0.402; in [9] it was -0.342; in test [10], -0.148. In test [2], this molecule registered a z-score of -0.0374.
With `COC(=O)[C@H](C)NC(=O)CCC1CC(OC(=O)NCCc2ccc(F)cc2)CC2(CCCC(COC(=O)NCC3CCCCC3)O2)O1` (stereo not given in full), the composite z-score in test [1] is 1.39; in test [3], 0.573; in test [4] it was 0.71; in test [5], -0.039; in test [6], -0.1; in [7] it was 0.0469. The composite z-score was determined as 0.144 in test [8], 0.774 in test [9] and 0.382 in test [10]. Also, in test [2], the z-score is -1.34.
Regarding `CC(CCN1CCCc2nc(C)c(C)cc21)=NO[C@@H](C)c1cn([C@H](CO)Cc2ccccc2)nn1`, the composite z-score in test [1] is 0.425; in test [3], 0.67; in test [4] it was -0.168; in test [5] it was -0.671; in test [6], -0.0199; in [7] it was 0.0952. Also, the composite z-score in test [8] came to 0.139; in test [9], 0.527; in test [10] it was 0.117. The molecule further came in with a z-score in test [2] of -0.0976.
